# Assay outcomes deposited in PubChem by Sanford-Burnham Center for Chemical Genomics.
# PPC-1+TRAIL kill – compounds killing PPC-1 cancer cells with TRAIL present, primary screen, TRAIL potentiator project, ATPLite luminescence, uHTS | PPC-1 cells + TRAIL, ATPLite viability luminescence | cell killing (% activity), % at 4 µM or 5 µM | 220,000 tested, 0.41% active;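 active = cell killing above 50% in the first pass at 4 µM, then a duplicate retest at 5 µM averaging 50% or more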;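 note: plate controls were cells with TRAIL plus DMSO for no effect and medium-only wells lacking cells for full effect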
# HIF-2a inh – HIF-2a reporter inhibitors, primary screen, luminescence, 786-0 RCC cells. 786-0 RCC cells HIF-2a reporter, luciferase luminescence, overnight. inhibition, % at 18.8 µM. 360,000 tested, 0.72% active;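 active = inhibition of the luminescence signal of 40% or more relative to plate controls, in a single-dose primary screen at 18.75 µM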
# KKLEB cytotox – cytotoxicity in KKLEB CF airway cells, primary screen, cytotoxicity control for CF NF-kB inhibitor project, cell-based, uHTS, fluorescence assay plates; KKLEB CF airway cells viability, ATPlite luminescence, overnight; active compounds read low; cells stimulated with P. aeruginosa culture filtrate; activity change (cytotoxicity), % at 5 µM; 360,000 tested, 0.36% active;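 active = corrected activity change at or below -50% at 5 µM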
# hiPSC survival – enhancers of single-cell hiPSC survival, primary screen, ATPlite luminescence; 100% = ROCK inhibitor wells, 0% = DMSO; survival enhancement, % at 20 µM; 360,000 tested, 0.044% active; in the data active = survival enhancement above about 18%;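 note: cells exposed to compounds for 16 hours before the ATP read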
# CF NFkB block – inhibitors of PAF-induced NF-kB signaling, primary screen, cell-based, GFP fluorescence, uHTS. KKLEB NF-kB-GFP reporter, GFP fluorescence overnight. inhibition, % at 5 µM. 360,000 tested, 0.86% active. AID 588850, 2011;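 active = at least 50% inhibition at 5 µM, scaled per plate between neutral and stimulator controls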;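 note: PAF is a Pseudomonas aeruginosa culture filtrate used as stimulus; plate controls were PAF-stimulated DMSO wells for no effect and unstimulated DMSO wells for full effect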
# C8 TRAIL sens – viability loss with TRAIL in NB7+C8 cells, primary screen, TRAIL sensitizer project, cell-based, ATPlite luminescence | inhibition (viability loss, TRAIL sensitization), % at 10 µM | 360,000 tested, 1% active;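 active = compounds causing at least 50% loss of cell viability in the single-dose screen, relative to plate controls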
# Mdm2-MdmX confirm – retested Mdm2-MdmX interaction blockers, confirmation, cell-based, luminescence, single concentration, set 2. shares compounds with HIF-2a inh. SaOS-2 split-luciferase Mdm2/MdmX complementation. inhibition, % at 8 µM. 740 tested, 99% active. AID 504601, 2011;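 active = mean inhibition of the luminescence signal across two replicates at or above 26 percent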
# HIF-2a inh conf – HIF-2a reporter inhibitor retest, confirmation, luminescence, 786-0 RCC cells; shares compounds with HIF-2a inh; HIF-2a luciferase reporter luminescence, overnight; inhibition, % at 18.8 µM; 1,800 tested, 56% active; AID 651580, 2012;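 active = mean inhibition across four replicates of at least 40 percent at the single tested concentration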
# HIF-1a counter – HIF-1a luciferase reporter signal reduction – MiaPaCa-2 cells, single concentration, counter-screen for HIF-2a inhibitor project, confirmation | shares compounds with HIF-2a inh | MiaPaCa-2 HIF-1a luciferase reporter, desferoxamine, overnight | inhibition, % at 18.8 µM | 1,800 tested, 72% active | AID 651589, 2012;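 active = mean inhibition of the reporter signal across four replicates at the single tested dose of 50% or more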
# The depositor's hits bear a star; nt = no result given. The list is not random: actives were taken first. Their share in the collection is about 2.2%.
SMILES,PPC-1+TRAIL kill,HIF-2a inh,KKLEB cytotox,hiPSC survival,CF NFkB block,C8 TRAIL sens,HIF-2a inh conf,HIF-1a counter,others
O=C(CCCN1C(=O)S/C(=C\c2ccccc2)C1=O)NNC(=O)c1ccccc1O,21.0,90.5*,-4.8,0.2,13.5,13.9,89.6*,97.2*,
CCOc1ccc(CNC(=O)C2CCN(c3nnc(C)c4c(C)n(-c5ccc(C)cc5)nc34)CC2)cc1,nt,68.9*,-2.4,-0.6,-57.6,14.2,7.7,31.7,
Cc1ccc(C)c(C(=O)OCC(=O)N(C)c2ccccc2)c1,nt,3.2,4.0,-0.4,16.4,-12.8,nt,nt,
Cc1ccc(S(=O)(=O)N(CC(=O)NC2CC2)c2ccc(C)c(Cl)c2)cc1,nt,4.5,14.3,-0.1,-28.1,-8.1,nt,nt,
COc1ccccc1OCCN1CSC(=S)N(C)C1,14.4,87.6*,-18.2,-2.1,16.0,-2.9,22.9,103.1*,
O=S(=O)(/N=C(/Nc1cccnc1)c1ccccc1)c1ccc(F)cc1F,nt,9.3,-0.5,2.5,4.9,-5.0,nt,nt,
COC(=O)c1c(NC(=O)COc2ccc(Cl)cc2)sc2c1CC(C)(C)NC2(C)C,nt,52.0*,-57.0*,-0.3,33.0,73.3*,9.1,99.2*,
O=C1CCCCCN1Sc1ccccc1,-18.9,44.3*,-5.0,-2.1,12.4,-5.8,30.8,8.4,
Cc1nnc(NC(=O)c2nc(S(=O)(=O)Cc3ccccc3C)ncc2Cl)s1,nt,91.4*,-92.3*,-0.1,98.8*,96.8*,10.4,104.5*,Mdm2-MdmX confirm=103.0*
CC(=O)c1ccc(N2CCN(C(=O)c3ccc(Cn4c(=S)[nH]c5ccc(N6CCOCC6)cc5c4=O)cc3)CC2)cc1,8.1,-131.4,3.8,0.0,-27.8,14.2,nt,nt,
CSc1nnc(NC(=O)c2nc(S(=O)(=O)Cc3cccc(C)c3)ncc2Cl)s1,nt,72.9*,-50.2*,0.0,90.5*,84.3*,33.3,107.4*,Mdm2-MdmX confirm=103.0*
COc1cnn(-c2ccc(C)cc2)c(=O)c1Cl,9.7,-102.3,-6.6,2.0,3.6,-4.6,nt,nt,
O=C(NCc1ccccc1)c1c(Cl)nc(Cl)c(Cl)c1Cl,nt,37.0,-32.9,1.3,26.7,93.5*,nt,nt,Mdm2-MdmX confirm=103.2*
Cc1ccc2oc(C(=O)Nc3nnc(C)s3)c(C)c2c1,37.7,-188.1,-4.7,-1.4,-15.3,44.8,nt,nt,
O=C(O)c1cccc2c1C(=O)c1ccc(-c3ccc(F)cc3F)cc1S2(=O)=O,nt,3.0,-2.2,4.7,16.9,-15.3,nt,nt,
CCC(C)N(C(=O)CSc1nnc(COc2ccccc2F)n1N)C1CCS(=O)(=O)C1 (configuration not stated),nt,11.3,13.6,0.0,16.6,5.4,nt,nt,
O=[N+]([O-])c1ccc(Sc2nc3ccccc3o2)c([N+](=O)[O-])c1,18.1,91.9*,-42.3,-5.0,68.0*,-8.9,74.2*,105.8*,
COC(=O)c1ccc2c(c1)C(=O)/C(=C/c1ccc(O)cc1)O2,-1.0,-185.5,-12.7,-1.9,-10.9,20.7,nt,nt,
COc1cccc(-c2cc(NC=O)c3ncc(-c4ccc(F)c(Cl)c4)n3c2)c1,nt,-18.4,-9.8,0.2,-7.3,-2.8,nt,nt,
Cc1cccc(CS(=O)(=O)c2ncc(Cl)c(C(=O)Nc3nnc(C(C)C)s3)n2)c1,nt,81.7*,-86.9*,0.1,92.5*,95.2*,nt,nt,Mdm2-MdmX confirm=103.0*
CCOC(=O)[C@@H]1[C@H]2COc3ccccc3[C@@H]2N2C(=O)N(c3ccc(C)cc3)C(=O)[C@]12C,nt,7.8,11.0,1.9,-9.0,-2.2,nt,nt,
CCOc1ccc(N(Cc2cc3cc(C)ccc3[nH]c2=O)S(=O)(=O)c2ccccc2)cc1,nt,2.0,-5.2,-0.4,13.3,10.8,nt,nt,
Cc1cc(C)cc(N(CC(=O)Nc2ccc(-c3nc4ccc(C)cc4s3)cc2)S(C)(=O)=O)c1,12.0,-211.7,-20.9,0.7,6.9,3.9,nt,nt,
Cc1nc2cc(-c3ccccc3)nn2c(C)c1CCC(=O)NC(C)c1ccc2c(c1)OCCO2 (configuration not stated),38.8,65.8*,-0.1,-0.1,-11.8,-7.5,78.8*,45.1,
COc1ccc(/C=N\NC(=O)c2ccc(=O)[nH]n2)cc1O,-0.2,28.1,1.8,4.9,4.8,19.7,nt,nt,
SMILES,PPC-1+TRAIL kill,HIF-2a inh,KKLEB cytotox,hiPSC survival,CF NFkB block,C8 TRAIL sens,HIF-2a inh conf,HIF-1a counter,others
CCOC(=O)C1CCCCN1C(=O)CCc1c(C)nc2cc(-c3ccccc3)nn2c1C (configuration not stated),16.0,74.9*,3.4,-3.6,-18.6,18.4,85.1*,73.8*,
O=C(NCCCNC(=O)c1cnccn1)c1cccc(Cl)c1,nt,12.6,0.4,-0.6,-8.1,6.4,nt,nt,
COc1ccc(CN2CCNC(=O)C2CC(=O)N(C)CC2CCOCC2)cc1C (configuration not stated),nt,2.7,-3.7,-0.4,22.3,5.1,nt,nt,
O=C(Nc1ccc(C(F)(F)F)cc1)N1CCN(c2ccnc3cc(Cl)ccc23)CC1,-6.5,44.6*,-9.7,0.2,-10.5,8.5,16.3,76.3*,
CCCCCCCCCCOC(=O)Cn1c(COc2ccc(OC)cc2)[n+](C)c2ccccc21,nt,-57.2,-22.3,0.1,33.5,37.9,nt,nt,
O=C(COC(=O)c1ccc[nH]c1=O)Nc1ccc(S(=O)(=O)N2CCCC2)cc1,10.7,58.5*,-16.7,1.5,6.3,-7.5,-0.3,18.2,
CCCNC(=S)N1CCC(NC(=O)c2ccc(C)cc2)CC1,nt,13.4,4.6,0.2,-17.9,-18.5,nt,nt,
COC(=O)c1ccc(C2C(C#N)=C(C)NC3=C2C(=O)CC(C)(C)C3)cc1 (configuration not stated),-18.4,5.3,2.5,-2.4,-6.6,0.5,nt,nt,
CCOC(=O)C1CCN(C(=O)CCc2c(C)nc3cc(-c4ccccc4)nn3c2C)CC1,5.3,68.6*,-5.3,0.3,19.6,15.0,84.5*,44.9,
C=CCOc1ccc(C2/C(=C(/O)c3ccc(OC)cc3)C(=O)C(=O)N2CCN2CCNCC2)cc1 (configuration not stated),nt,14.7,5.9,-0.3,6.0,-11.4,nt,nt,
CCOC(=O)N1CCN(S(=O)(=O)N2CCCC(C(=O)NCCc3ccc(C)cc3)C2)CC1 (configuration not stated),nt,0.6,6.9,-0.2,0.7,8.7,nt,nt,
Cc1cc(O)c(C(C)C)cc1C1(c2cc(C(C)C)c(O)cc2C)OC(=O)c2ccccc21,-3.4,50.0*,0.7,-0.4,33.3,16.1,62.8*,107.3*,
CCOc1cc(CNCCc2ccc(S(N)(=O)=O)cc2)ccc1OCc1ccc(Cl)cc1,27.2,85.5*,-44.6,-1.6,-6.7,72.8*,3.3,102.4*,
